Source: the supplement of paper PMC12819154, “High-throughput peptide-centric local stability assay extends protein–ligand identification to membrane proteins, tissues and bacteria” (Nature Structural & Molecular Biology, 2025)

compound: CN[C@@H]1C[C@H]2O[C@@](C)([C@@H]1OC)n1c3ccccc3c3c4c(c5c6ccccc6n2c5c31)C(=O)NC4 [staurosporine]; assay: log2 fold change of tryptic peptide abundance, ligand vs vehicle (limited proteolysis) (log2 ratio); higher = more trypsin-susceptible (destabilized); conditions: ligand concentration: 20 uM; sample: mouse liver crude lysate; replicate design: treated separately

UniProt P08226, sequence (P08226 whole entry): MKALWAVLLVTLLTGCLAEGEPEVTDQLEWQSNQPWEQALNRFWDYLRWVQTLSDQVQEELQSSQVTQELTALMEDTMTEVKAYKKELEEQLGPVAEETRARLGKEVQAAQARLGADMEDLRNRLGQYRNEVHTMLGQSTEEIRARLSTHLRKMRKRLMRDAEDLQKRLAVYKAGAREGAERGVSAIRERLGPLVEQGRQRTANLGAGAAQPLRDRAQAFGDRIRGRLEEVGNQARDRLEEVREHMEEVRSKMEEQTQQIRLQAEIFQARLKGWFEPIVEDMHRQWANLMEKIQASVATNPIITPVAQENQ
UniProt A6X919, sequence (A6X919 whole entry): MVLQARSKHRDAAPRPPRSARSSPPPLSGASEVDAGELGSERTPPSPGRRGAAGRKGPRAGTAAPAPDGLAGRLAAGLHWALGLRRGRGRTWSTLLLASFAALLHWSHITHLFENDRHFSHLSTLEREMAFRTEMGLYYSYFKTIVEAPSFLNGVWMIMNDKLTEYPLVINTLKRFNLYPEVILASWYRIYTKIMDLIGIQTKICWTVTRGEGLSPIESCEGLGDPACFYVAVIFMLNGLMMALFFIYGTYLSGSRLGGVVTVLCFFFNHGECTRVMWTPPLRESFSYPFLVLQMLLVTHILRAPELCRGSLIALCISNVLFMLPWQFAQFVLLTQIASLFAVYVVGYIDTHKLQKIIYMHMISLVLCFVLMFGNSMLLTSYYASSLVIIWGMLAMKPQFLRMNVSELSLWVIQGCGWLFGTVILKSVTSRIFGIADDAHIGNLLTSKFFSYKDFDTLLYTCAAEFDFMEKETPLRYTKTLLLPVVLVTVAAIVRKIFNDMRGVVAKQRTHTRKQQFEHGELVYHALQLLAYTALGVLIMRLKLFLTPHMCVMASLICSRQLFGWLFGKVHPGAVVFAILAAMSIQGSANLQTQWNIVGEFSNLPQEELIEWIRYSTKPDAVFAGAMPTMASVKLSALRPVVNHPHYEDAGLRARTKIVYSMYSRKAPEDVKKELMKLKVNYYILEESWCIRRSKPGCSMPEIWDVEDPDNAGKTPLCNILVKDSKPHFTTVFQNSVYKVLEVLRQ
UniProt Q9DBN5, sequence (Q9DBN5 whole entry): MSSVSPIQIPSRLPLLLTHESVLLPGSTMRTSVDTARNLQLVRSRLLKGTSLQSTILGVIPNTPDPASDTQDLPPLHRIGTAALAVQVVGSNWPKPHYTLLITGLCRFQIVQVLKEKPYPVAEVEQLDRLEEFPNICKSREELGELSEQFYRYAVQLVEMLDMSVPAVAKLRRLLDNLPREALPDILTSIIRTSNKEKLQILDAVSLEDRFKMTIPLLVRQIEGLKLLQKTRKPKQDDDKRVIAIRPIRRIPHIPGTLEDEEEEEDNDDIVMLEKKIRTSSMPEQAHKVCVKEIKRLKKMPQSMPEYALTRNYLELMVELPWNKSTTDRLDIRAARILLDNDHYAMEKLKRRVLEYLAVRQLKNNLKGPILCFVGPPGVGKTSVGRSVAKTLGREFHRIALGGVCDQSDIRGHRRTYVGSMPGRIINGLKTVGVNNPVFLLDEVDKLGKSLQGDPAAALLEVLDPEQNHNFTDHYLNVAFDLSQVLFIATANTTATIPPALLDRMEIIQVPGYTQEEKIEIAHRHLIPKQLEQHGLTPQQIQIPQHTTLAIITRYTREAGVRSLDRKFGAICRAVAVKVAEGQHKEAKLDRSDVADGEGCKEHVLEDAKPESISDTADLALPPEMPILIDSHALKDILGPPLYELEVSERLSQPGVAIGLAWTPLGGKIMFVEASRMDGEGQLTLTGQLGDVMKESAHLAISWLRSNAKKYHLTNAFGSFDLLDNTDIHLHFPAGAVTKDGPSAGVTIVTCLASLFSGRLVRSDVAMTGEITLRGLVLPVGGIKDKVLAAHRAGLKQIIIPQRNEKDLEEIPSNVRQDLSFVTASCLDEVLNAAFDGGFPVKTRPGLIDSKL
UniProt P50285, sequence (P50285 whole entry): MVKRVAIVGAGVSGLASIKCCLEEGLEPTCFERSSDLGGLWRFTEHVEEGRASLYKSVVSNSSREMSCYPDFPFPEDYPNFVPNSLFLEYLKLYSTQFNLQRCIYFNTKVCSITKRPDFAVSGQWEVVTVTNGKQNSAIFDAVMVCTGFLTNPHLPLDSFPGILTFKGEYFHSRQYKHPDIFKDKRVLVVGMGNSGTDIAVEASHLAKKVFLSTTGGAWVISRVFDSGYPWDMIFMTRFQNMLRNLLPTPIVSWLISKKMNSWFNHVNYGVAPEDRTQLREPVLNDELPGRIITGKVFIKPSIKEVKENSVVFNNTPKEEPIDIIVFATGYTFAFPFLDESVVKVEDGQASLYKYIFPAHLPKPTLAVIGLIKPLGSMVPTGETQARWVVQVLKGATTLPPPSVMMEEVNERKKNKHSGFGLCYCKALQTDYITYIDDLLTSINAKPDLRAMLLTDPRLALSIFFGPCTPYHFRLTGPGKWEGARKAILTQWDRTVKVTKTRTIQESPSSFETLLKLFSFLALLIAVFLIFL
UniProt Q66GT5, sequence (Q66GT5 whole entry): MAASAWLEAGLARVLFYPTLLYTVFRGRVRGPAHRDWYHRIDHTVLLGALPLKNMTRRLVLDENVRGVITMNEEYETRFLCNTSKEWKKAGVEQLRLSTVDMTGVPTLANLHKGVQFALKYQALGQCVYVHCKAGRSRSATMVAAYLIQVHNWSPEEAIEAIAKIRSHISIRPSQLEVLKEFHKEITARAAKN
UniProt A2ALW5, sequence (A2ALW5 whole entry): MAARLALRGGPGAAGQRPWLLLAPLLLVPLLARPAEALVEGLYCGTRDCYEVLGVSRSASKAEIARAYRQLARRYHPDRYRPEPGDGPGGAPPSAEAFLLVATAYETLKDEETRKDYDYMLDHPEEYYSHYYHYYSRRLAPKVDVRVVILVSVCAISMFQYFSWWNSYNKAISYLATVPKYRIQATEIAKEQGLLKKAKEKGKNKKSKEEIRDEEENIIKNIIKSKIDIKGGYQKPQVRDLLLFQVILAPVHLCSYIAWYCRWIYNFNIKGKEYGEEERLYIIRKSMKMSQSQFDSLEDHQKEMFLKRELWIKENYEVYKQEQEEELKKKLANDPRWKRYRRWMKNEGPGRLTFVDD
UniProt Q9QXX4, sequence (Q9QXX4 whole entry): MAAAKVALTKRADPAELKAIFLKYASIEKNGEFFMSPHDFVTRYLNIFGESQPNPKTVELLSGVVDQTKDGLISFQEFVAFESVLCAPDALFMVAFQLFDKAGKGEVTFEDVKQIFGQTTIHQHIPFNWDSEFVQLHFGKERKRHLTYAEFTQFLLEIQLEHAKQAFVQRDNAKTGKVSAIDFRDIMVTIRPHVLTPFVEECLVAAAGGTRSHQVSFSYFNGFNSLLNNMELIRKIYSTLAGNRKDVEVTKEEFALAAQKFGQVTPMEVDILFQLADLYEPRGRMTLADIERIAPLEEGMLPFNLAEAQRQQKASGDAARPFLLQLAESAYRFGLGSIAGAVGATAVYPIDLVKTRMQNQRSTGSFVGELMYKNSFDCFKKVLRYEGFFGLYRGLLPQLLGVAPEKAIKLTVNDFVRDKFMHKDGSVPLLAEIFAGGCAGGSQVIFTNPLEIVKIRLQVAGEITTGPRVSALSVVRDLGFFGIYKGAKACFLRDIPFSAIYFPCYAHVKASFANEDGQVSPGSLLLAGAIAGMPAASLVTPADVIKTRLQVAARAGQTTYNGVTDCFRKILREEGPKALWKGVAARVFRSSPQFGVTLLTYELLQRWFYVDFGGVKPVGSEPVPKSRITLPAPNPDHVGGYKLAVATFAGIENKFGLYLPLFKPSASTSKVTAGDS
UniProt P70349, sequence (P70349 whole entry): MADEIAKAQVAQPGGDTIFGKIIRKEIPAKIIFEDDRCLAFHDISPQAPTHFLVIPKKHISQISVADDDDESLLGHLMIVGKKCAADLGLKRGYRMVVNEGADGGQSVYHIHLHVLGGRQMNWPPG

Compared with “UniProt Q3TLP5 (peptide sequence: GLLPGAGGTQR, peptide start residue: 170)”, “UniProt Q66GT5 (peptide sequence: IDHTVLLGALPLK, peptide start residue: 41)” is lower in log2 fold change: 0.658 for the first, 0.379 for the second.

First: UniProt P63158 (peptide sequence: HPDASVNFSEFSKKCSER, peptide start residue: 31)
Second: UniProt Q9D826 (peptide sequence: INVCYWR, peptide start residue: 224)
Sequence (Q9D826 whole entry): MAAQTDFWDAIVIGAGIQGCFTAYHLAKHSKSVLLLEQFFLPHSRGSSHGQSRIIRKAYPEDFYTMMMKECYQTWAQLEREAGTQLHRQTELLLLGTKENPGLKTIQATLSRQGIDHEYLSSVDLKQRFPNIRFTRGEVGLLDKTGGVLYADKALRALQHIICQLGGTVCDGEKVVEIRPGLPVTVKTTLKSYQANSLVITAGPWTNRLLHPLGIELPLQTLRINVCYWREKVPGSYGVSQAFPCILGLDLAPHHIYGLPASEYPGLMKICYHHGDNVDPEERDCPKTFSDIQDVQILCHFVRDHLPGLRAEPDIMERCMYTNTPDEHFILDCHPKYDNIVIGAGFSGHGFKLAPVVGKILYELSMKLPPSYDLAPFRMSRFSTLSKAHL
The log2 fold change of the first is lower: -0.395 for the first, 0.236 for the second.

First: UniProt Q9Z2B9 (peptide sequence: KIPAPFRPQIR, peptide start residue: 313)
Sequence (Q9Z2B9 whole entry): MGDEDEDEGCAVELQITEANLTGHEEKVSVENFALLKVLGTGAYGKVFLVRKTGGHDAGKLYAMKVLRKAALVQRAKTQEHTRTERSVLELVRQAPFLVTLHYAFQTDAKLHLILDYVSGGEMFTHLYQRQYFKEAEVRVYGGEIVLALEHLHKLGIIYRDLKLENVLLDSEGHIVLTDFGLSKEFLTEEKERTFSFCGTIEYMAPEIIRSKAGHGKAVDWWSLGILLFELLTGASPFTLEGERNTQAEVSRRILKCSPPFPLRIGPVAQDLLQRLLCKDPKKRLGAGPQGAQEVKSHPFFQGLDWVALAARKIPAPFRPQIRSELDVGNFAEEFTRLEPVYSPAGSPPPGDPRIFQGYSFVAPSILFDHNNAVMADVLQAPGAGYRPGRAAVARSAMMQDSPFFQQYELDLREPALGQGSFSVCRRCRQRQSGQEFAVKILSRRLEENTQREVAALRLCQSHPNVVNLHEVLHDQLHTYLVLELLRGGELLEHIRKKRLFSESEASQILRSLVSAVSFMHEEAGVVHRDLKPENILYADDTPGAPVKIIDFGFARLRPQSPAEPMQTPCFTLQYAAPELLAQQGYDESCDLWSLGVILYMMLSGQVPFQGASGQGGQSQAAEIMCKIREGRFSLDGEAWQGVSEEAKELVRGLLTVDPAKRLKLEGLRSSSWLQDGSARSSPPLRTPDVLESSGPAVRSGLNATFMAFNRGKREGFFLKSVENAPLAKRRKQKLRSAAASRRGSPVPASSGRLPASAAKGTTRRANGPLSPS
Second: UniProt Q9DBM2 (peptide sequence: VGIPVVAVESDPKQLDTAKK, peptide start residue: 317)
The log2 fold change of the first is lower: -1.34 for the first, 0.344 for the second.

Compared with “UniProt Q3UU96 (peptide sequence: LHREDFEILK, peptide start residue: 72)”, “UniProt Q8BWW9 (peptide sequence: VKPPFVPTIR, peptide start residue: 928)” is lower in log2 fold change: -1.65 for the first, -2.86 for the second.

“UniProt A6X919 (peptide sequence: AGTAAPAPDGLAGR, peptide start residue: 60)” and “UniProt P08226 (peptide sequence: LQAEIFQAR, peptide start residue: 262)” are within 0.2 log units of each other in log2 fold change: 0.335 for the first, 0.428 for the second.

First: UniProt Q9WTK7 (peptide sequence: SMTVVPYLEDLHGR, peptide start residue: 334)
Second: UniProt Q9DCW4 (peptide sequence: VDLLFLGK, peptide start residue: 117)
The log2 fold change of the first is higher: 1.41 for the first, 0.27 for the second.

Going from “UniProt Q99J56 (peptide sequence: GGVSGFGVPPASMR, peptide start residue: 215)” to “UniProt Q5EG47 (peptide sequence: DLKPENVLLDAHMNAK, peptide start residue: 150)”, the log2 fold change falls from 0.327 to -4.22.

First: UniProt Q9D8V0 (peptide sequence: SSSDMPETITSR, peptide start residue: 62)
Second: UniProt P06728 (peptide sequence: LQLTPYIQR, peptide start residue: 155)
The log2 fold change of the first is lower: -1.22 for the first, 0.346 for the second.

“UniProt Q9JM62 (peptide sequence: NVATEALGALEAR, peptide start residue: 16)” and “UniProt Q4LDG0 (peptide sequence: NQPFLGYR, peptide start residue: 501)” are within 0.2 log units of each other in log2 fold change: 0.439 for the first, 0.345 for the second.

Compared with “UniProt Q9EPE9 (peptide sequence: EVTPVSSIPIETHR, peptide start residue: 553)”, “UniProt Q9DBN5 (peptide sequence: NEKDLEEIPSNVR, peptide start residue: 804)” is lower in log2 fold change: -0.718 for the first, -1.06 for the second.

Going from “UniProt P47911 (peptide sequence: HQEGEIFDTEK, peptide start residue: 235)” to “UniProt Q9CYH2 (peptide sequence: LGVWYNSFR, peptide start residue: 145)”, the log2 fold change falls from 0.281 to -2.12.

Compared with “UniProt Q91VJ4 (peptide sequence: DTGHVYAMK, peptide start residue: 110)”, “UniProt A2ALW5 (peptide sequence: WIYNFNIK, peptide start residue: 263)” is higher in log2 fold change: -3.23 for the first, 0.844 for the second.

“UniProt Q8VDP6 (peptide sequence: MIDLSGNPVLR, peptide start residue: 122)” and “UniProt Q9QXX4 (peptide sequence: AGQTTYNGVTDCFRK, peptide start residue: 555)” are within 0.2 log units of each other in log2 fold change: 0.341 for the first, 0.466 for the second.

Compared with “UniProt Q91XU3 (peptide sequence: VYIGEEEKK, peptide start residue: 252)”, “UniProt P70349 (peptide sequence: IIFEDDR, peptide start residue: 31)” is higher in log2 fold change: -1.32 for the first, -0.309 for the second.

Compared with “UniProt Q9R0T8 (peptide sequence: DIKPGNIMR, peptide start residue: 135)”, “UniProt O35099 (peptide sequence: YLHDNQIVHR, peptide start residue: 800)” is lower in log2 fold change: -1.44 for the first, -3.12 for the second.

“UniProt P50285 (peptide sequence: TQLREPVLNDELPGR, peptide start residue: 277)” showed a log2 fold change of 0.327.
